The campaign covered roughly 360,000 compounds. About 10,000 (2.8%) were called active. About 4% were inconclusive and are not listed. Calls follow the shape of the dose curve; as a rule, active = well fitted inhibition curve with a large enough effect; inconclusive = small, poorly fitted or top-dose-only effect; inactive = flat fitted curve, though single readings scatter. The sample as a whole holds a higher share of actives than the screen did.
% is scaled to controls: 0 for no effect and ±100 for the full control effect; potency is read from the fitted curve at half-maximal effect.

In the experiment the target is Serine/threonine-protein kinase PLK1 (Homo sapiens) (UniProt P53350). As to the kind of experiment: qHTS for Inhibitors of PLK1-PDB (polo-like kinase 1 - polo-box domain): Primary Screen. Also: nearly all actives have a fitted effect of over 65% in size. As to max response, negative = inhibition: series mostly up to about 57 µM. Conditions: Plk1 PBD binding of FITC phosphopeptide, fluorescence polarization. On the technique in general: qHTS replaces the single test concentration by a dilution series.
Serine/threonine-protein kinase PLK1 (Homo sapiens), sequence (P53350 whole entry, looked up, the tested form may be a part): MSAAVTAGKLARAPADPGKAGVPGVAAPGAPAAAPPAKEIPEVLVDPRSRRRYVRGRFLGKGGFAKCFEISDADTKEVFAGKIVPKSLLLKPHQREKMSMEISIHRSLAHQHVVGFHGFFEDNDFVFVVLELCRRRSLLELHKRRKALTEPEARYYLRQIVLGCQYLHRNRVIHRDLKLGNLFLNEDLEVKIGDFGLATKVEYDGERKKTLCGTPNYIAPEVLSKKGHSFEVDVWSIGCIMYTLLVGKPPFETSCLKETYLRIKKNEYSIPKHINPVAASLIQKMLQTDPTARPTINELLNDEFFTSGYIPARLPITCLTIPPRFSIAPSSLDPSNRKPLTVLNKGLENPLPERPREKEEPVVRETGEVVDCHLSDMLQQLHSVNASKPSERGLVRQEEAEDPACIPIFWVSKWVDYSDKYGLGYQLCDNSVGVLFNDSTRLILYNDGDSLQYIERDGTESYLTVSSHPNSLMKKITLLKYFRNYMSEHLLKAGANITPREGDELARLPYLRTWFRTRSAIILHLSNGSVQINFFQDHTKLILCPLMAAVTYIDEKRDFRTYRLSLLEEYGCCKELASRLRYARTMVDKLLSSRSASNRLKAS
Consider `O=C(NCc1nnnn1-c1ccc(Cl)cc1)c1ccc2c(c1)OCO2`, for which the max response, negative = inhibition was -15.4% (inactive).
As for `Cc1cc(C)c(S(=O)(=O)N2CCOCC2)cc1C`, the Potency is 10.6 µM (active).
Turning to `COc1cc(NC(=S)N2CCCC(C)C2)c(OC)cc1Cl` (centres undefined), the Potency is 18.9 µM (active).
Take `CN1OC[C@@H]2CN(S(=O)(=O)c3cccc(C(F)(F)F)c3)[C@H](c3ccc(-c4cc5ccccc5o4)cc3)C[C@@H]21`: the max response, negative = inhibition is -19.4% (inactive).
Take `CC(C)N1C(=O)c2ccccc2NC(=O)C1C(=O)NCc1cccs1` (centres undefined): the max response, negative = inhibition was -1.29% (inactive).
Regarding `O=C1c2ccccc2-c2ccccc2NC1O` (centres undefined), the max response, negative = inhibition was -5.82% (inactive).
Regarding `COCCNc1nc(NCc2ccc(NC(C)=O)cc2)c2sccc2n1`, the max response, negative = inhibition is -10.2% (inactive).
The same measure, in the same setting: in the case of `CCOC(=O)[C@]12CCC=C1N(CCC1=CCCCC1)C(=O)[C@H](CC(=O)NCc1ccc(C)o1)C2` it was -24.8% (inactive); in that of `O=C(N/N=C/c1cc2c(cc1Br)OCO2)C1COc2ccccc2O1` (centres undefined), 6.15% (inactive); in that of `COc1cccc(CSc2nc3nc(C)cc(C)n3n2)c1`, -14.8% (inactive).
Consider `CC(=O)c1c(C)[nH]c(=S)c(C#N)c1-c1ccc(F)cc1`, for which the max response, negative = inhibition is -8.58% (inactive).
For the compound `CC1(C(=O)O)CCN1C(=O)/C=C/c1ccccc1` (centres undefined), the max response, negative = inhibition was -4.73% (inactive).
As for `Cc1cc(NC(=O)CCC(=O)N(c2cccc(F)c2)C(C(=O)NC2CCCC2)c2ccncc2)no1` (centres undefined), the max response, negative = inhibition was -7.93% (inactive).
The same measure, in the same setting: as for `N#Cc1ccc(-c2nc3c(Cl)cc(C(F)(F)F)cn3c2Cc2ccccc2C(F)(F)F)cc1`, the figure is 1.56% (inactive); as for `O=C(C1CCCO1)N1CCN(C(=O)C23CC4CC(CC(C4)C2)C3)CC1` (centres undefined), -0.452% (inactive); as for `O=C(CSc1cccc[n+]1[O-])NCCCc1ccccc1`, -10.9% (inactive).
Consider `COc1ccc([C@H]2C[C@@H](n3cc(COC(=O)c4ccccc4)nn3)[C@H](O)CN2C(=O)c2cccs2)cc1`, for which the max response, negative = inhibition was -9.99% (inactive).
Still for that read-out and setting: in the case of `OCC[C@H]1C[C@@H](O)[C@H](O)[C@]2(OCCCc3ccccc32)O1` it was -6.7% (inactive).
Consider `Cc1ccc(S(=O)(=O)N2CC[C@H]3[C@@H](C2)C(=O)C[C@@H](c2ccccc2)N3S(=O)(=O)c2ccc(C)cc2)cc1`, for which the max response, negative = inhibition was -5.58% (inactive).
In the case of `CCOC(=O)c1ccc(NC(=O)C2CC(=O)N(c3ccc4c(c3)OCCO4)C2)cc1` (centres undefined), the max response, negative = inhibition is -3.19% (inactive).
With `CCc1nc2ccc(C(=O)N3CCN(S(=O)(=O)CC)CC3)cn2c1N(C=O)CCC(C)C`, the max response, negative = inhibition was -4.19% (inactive).
In the case of `O=C1Oc2ccccc2C(=O)/C1=C/c1ccccc1O`, the Potency was 2.67 µM (active).
Consider `CN(C)c1ccc(-c2nnc(-c3cccnc3)o2)cc1`, for which the max response, negative = inhibition was 3.15% (inactive).
Take `Cc1cn([C@H]2C[C@H](O)[C@@H](/C=C/C(=O)NCCCc3ccccc3)O2)c(=O)[nH]c1=O`: the max response, negative = inhibition was -13.1% (inactive).
As for `Cc1cc(C)c(C=NNc2nc3c([nH]2)c(=O)n(C)c(=O)n3C)c(C)c1`, the max response, negative = inhibition is -11.3% (inactive).
On to `Nc1ncnc2c1ncn2[C@@H]1O[C@H](C(=O)N2CCSC2)[C@@H](O)[C@H]1O`, for which the max response, negative = inhibition is -1.36% (inactive).
As to `CCCCCc1c(-c2cccc(Br)c2)ncn1CCc1ccccc1OC`, the max response, negative = inhibition is -9.6% (inactive).
Regarding `COCCNC(=O)Nc1ccc2nc(-c3ccco3)c(-c3ccco3)nc2c1`, the Potency was 21.2 µM (active).
For `COc1ccc(CNC(=O)C2CCN(S(=O)(=O)c3ccc(SC)cc3)CC2)cc1`, the max response, negative = inhibition is -7.7% (inactive).
`C/C=N/NC(=O)CCCC(=O)N/N=C/C`: the Potency is 29.9 µM (active).
`O=C(Nc1ccc2c(c1)OCCO2)C(C1CC1)N1CCC(Cc2ccccc2)CC1` (centres undefined): the max response, negative = inhibition is 1.88% (inactive).
With `CCn1c(C(C)NC(=O)c2ccc(C)cc2)n[nH]c1=S` (centres undefined), the max response, negative = inhibition is -15.1% (inactive).
For the compound `COc1cccc(NC(=O)CN2CCN(CC(=O)Nc3ccccc3Cl)CC2)c1`, the max response, negative = inhibition was -1.84% (inactive).
As to `Cc1cccc(C)c1NC(=O)CN1CCN(c2ccc(F)cc2)CC1`, the max response, negative = inhibition was -2.75% (inactive).
For `Cc1cc(Br)ccc1SCC(=O)OCC(=O)NCc1ccc2c(c1)OCO2`, the Potency is 29.9 µM (active).
Turning to `CCc1ccc(C2C(C#N)=C(N)N(N(C)C)C3=C2C(=O)CCC3)s1` (centres undefined), the max response, negative = inhibition is 2.14% (inactive).
For the compound `Cc1cc(N2C(=O)C(O)=C(C(=O)c3ccc(C)o3)C2c2ccc(OCc3ccccc3)cc2)no1` (centres undefined), the Potency was 21.2 µM (active).
Consider `Cc1cc(/C=C2/C(=N)N3C(=NC2=O)SN=C3S(C)(=O)=O)c(C)n1-c1ccccc1`, for which the Potency was 26.7 µM (active).
Take `COc1ccc(C(=O)N2CCC(C(=O)Nc3ccc(C)cc3)CC2)cc1`: the Potency was 3.36 µM (active).
`O=C(CSc1ccccc1)Nc1cccc(S(=O)(=O)N2CCCCC2)c1`: the max response, negative = inhibition is 3.72% (inactive).
On the same count and under the same terms, as for `CCn1cc(C(=O)NCC2COc3ccccc3O2)c2cc(OC)c(OC)cc2c1=O` (centres undefined), the figure is -0.135% (inactive); as for `CCCNC(=O)C1(C)CCN1C(=O)Cc1ccc(-c2ccccc2)cc1` (centres undefined), -9.86% (inactive).
Still for that read-out and setting: in the case of `CC(C)NC(=O)C1(C)CCCCN1Cc1cccc(C(F)(F)F)c1` (centres undefined) it was -6.04% (inactive).
For the compound `COc1ccc(C(C#N)=C2C=CC(=NO)c3ccccc32)cc1`, the max response, negative = inhibition is -0.254% (inactive).
For `COC(=O)c1ccc(N2CCOCC2)c(NC(=O)c2ccc3c(c2)OCCO3)c1`, the max response, negative = inhibition is 0.435% (inactive).
Turning to `C=CCC[C@H](CCCCC)OC(=O)/C=C/[C@H](O)[C@@H](O)C[C@@H](O)CC=C`, the max response, negative = inhibition was -13.7% (inactive).
Same read-out and setting: in the case of `Cn1cc(CCC(=O)NC2CC2)c2ccccc21` it was -19.7% (inactive).
As to `Nc1nc(SCC(=O)NNc2c(Cl)cc(Cl)cc2Cl)n[nH]1`, the Potency is 18.9 µM (active).
Take `COCOCCn1cc(CN2CCS(=O)(=O)N(Cc3ccc(-c4cccc(N(C)C)c4)cc3)C(CC(C)C)C2=O)nn1` (centres undefined): the max response, negative = inhibition is -14.2% (inactive).
The same measure, in the same setting: as for `Cc1ccc(NC(=O)C2CCCN2C(=O)OCc2ccccc2)cc1C` (centres undefined), the figure is 2.68% (inactive); as for `Cc1ccc(C(=O)Nc2c(C#N)c(C)c(C)n2Cc2ccccc2)cc1`, -3.45% (inactive).
As to `COc1ccc(NS(=O)(=O)c2ccc(NC(=S)NC(=O)CC(C)C)cc2)cc1`, the max response, negative = inhibition was -14.2% (inactive).
For the compound `Cc1cc(NC(=O)CSc2nc(C(C)C)nc3sc4c(c23)CCC(C)C4)no1` (centres undefined), the max response, negative = inhibition was -3.46% (inactive).
As for `Nc1ncnc2c1ncn2[C@@H]1O[C@H](CNC(=O)[C@H](N)Cc2cccnc2)[C@@H](O)[C@H]1O`, the max response, negative = inhibition is -2.93% (inactive).

Values taken from PubChem BioAssay AID720504 (National Center for Advancing Translational Sciences (NCATS), 2013).
